In PubChem BioAssay AID1825 (The Scripps Research Institute Molecular Screening Center, 2009):
In all, about 290,000 compounds went through this assay and about 2,300 (0.79%) were called active. No stated cut-off is given here; in the data, active means inhibition above about 22%; inactive means the rest. Shown is part of a subset that was picked to be rich in actives.

Experiment: cytotoxicity in IEC-6 intestinal epithelial cells, primary screen, cytotoxicity control for KLF5 inhibitor project, cell-based, luminescence (AID 1825);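 further: 0% = plate median of test compound wells and 100% = cytotoxic reference compound wells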
Details: IEC-6 cytotoxicity, luminescence viability; at 5 µM; active compounds read high

Which inhibition does the source give for `COc1cc(-n2c(=S)[nH]c3ccc(C)cc3c2=O)c(Cl)cc1Cl` here?
Its inhibition is 27.3% (active).

For `COc1ccc(C(=O)CC2C(=O)N(C)C(=O)N(C)C2=O)cc1`, which inhibition is on record?
The inhibition was 2% (inactive).

For `COc1cc2nc(N3CCN(C(=O)[C@@H]4CCCO4)CC3)nc(N)c2cc1OC`, which inhibition is on record?
The inhibition was -0.7% (inactive).

For `COc1cccc(N2C(=O)NC(=O)/C(=C\c3ccc([N+](=O)[O-])s3)C2=O)c1`, which inhibition is on record?
The inhibition was -9.9% (inactive).

Which inhibition does the source give for `CCOP(=S)(OCC)C(O)CCCCCn1c(=O)c(F)cn(C2CCCO2)c1=O` (stereo not given) here?
The inhibition was -1.2% (inactive).

Which inhibition does the source give for `CCOc1cccc(=NC2CCCCC2)c2c(C)[nH]c(C)c12` here?
The inhibition was -11.4% (inactive).

For `O=c1c2ccccc2nc(/C=C/c2ccco2)n1-c1ccccc1O`, which inhibition is on record?
Its inhibition is -4.9% (inactive).

Which inhibition does the source give for `CN(c1ccccc1)c1ccc([N+](=O)[O-])c2nonc12` here?
Its inhibition is 13.2% (inactive).

With `COc1cc(Cn2c(N)c(C(=O)NCc3ccco3)c3nc4ccccc4nc32)cc(OC)c1OC` as the molecule, how does the inhibition read?
The inhibition was 7.4% (inactive).

Which inhibition does the source give for `COc1ccc(N2C(=O)/C(=C/c3ccco3)C(=O)NC2=S)cc1` here?
Its inhibition is -11.8% (inactive).

Which inhibition does the source give for `COc1ccc(-c2nn(CCC#N)cc2C(=O)O)cc1` here?
Its inhibition is -8.6% (inactive).

With `CCc1nc2ccccc2c(=O)n1-c1cccc(OC)c1` as the molecule, how does the inhibition read?
Its inhibition is -0.6% (inactive).

With `CC(=O)Nc1ccc(C(=O)C(Cc2ccccc2)N(C)C)cc1` (stereo not given) as the molecule, how does the inhibition read?
The inhibition was -0.8% (inactive).

With `CC1=CC(=Cc2sc3ccccc3[n+]2C)C=C(C)O1` as the molecule, how does the inhibition read?
Its inhibition is 25.9% (active).

With `CC(=O)c1c(C)n(C(C)C)c2ccc(O)cc12` as the molecule, how does the inhibition read?
Its inhibition is 3.8% (inactive).

Which inhibition does the source give for `CCCCCCCCCCCCn1ccc(=N)cc1` here?
The inhibition was 78.8% (active).

For `Cc1nc2ccccc2c(=O)n1-c1ccc(Cl)cc1Cl`, which inhibition is on record?
The inhibition was -4.8% (inactive).

For `CN(C)CC1Oc2ccccc2OC1(O)c1ccccc1` (stereo not given), which inhibition is on record?
Its inhibition is 10.6% (inactive).

With `Cc1cc2ccccn2c1C(C[N+](=O)[O-])c1c(F)cccc1Cl` (stereo not given) as the molecule, how does the inhibition read?
Its inhibition is 47.4% (active).

For `COc1ccc(-c2nn(CCC#N)cc2C(=O)Nc2ccc(C(C)=O)cc2)cc1`, which inhibition is on record?
The inhibition was -1.6% (inactive).
